About 83,000 compounds went through this panel and 20% of them were active in at least one assay; those are over-represented in the sample as a whole.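 The endpoint reported here, percent growth, reads 100 for growth as untreated, 0 for no net growth and -100 for all cells dead.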 Active and inactive are the calls of the source. How the source made its calls: active means growth percent below 10; inactive means the rest.

The assay concerns MALME-3M melanoma. Nature of the assay: NCI-60 one-dose screen, 48 h (100 = growth as untreated, 0 = no growth, -100 = all killed). The following applies: 10 µM unless noted.
With `N#CCCN=Nc1c(O)[nH]c2ccc([N+](=O)[O-])cc12`, the growth was 110% (inactive). With `COc1cc(-c2ccc3c(c2)NC(=O)/C3=C\c2ccc[nH]2)ccc1O` the figure was 66.4% (inactive); with `C=C(C)[C@@H]1CC[C@]2(C(N)=O)CC[C@]3(C)[C@H](CC[C@@H]4[C@@]5(C)C/C(=C/c6ccco6)C(=O)C(C)(C)[C@@H]5CC[C@]43C)[C@@H]12`, 87% (inactive). For `O=C1Nc2c(ccc(Cl)c2Cl)/C1=C\c1cc(C(F)(F)F)cc(C(F)(F)F)c1`, the growth is -55.5% (active). For `COc1cc2c(cc1-c1c(C)noc1C)ncc1nc(C3CCOCC3)n([C@@H](C)COC(F)F)c12`, the growth is 66.3% (inactive). Regarding `O=C1Nc2c(ccc(Cl)c2Cl)/C1=C\c1ccc(C(F)(F)F)cc1`, the growth was 96.5% (inactive).

For `C[n+]1ccccc1/C=C/c1ccc2cccc(O)c2n1`, the growth was 146% (inactive).

For the compound `COc1ccc(/C=C/c2nc3ccccc3nc2/C=C/c2ccc(OC)cc2)cc1`, the growth is 109% (inactive). The result for `C=CC(=O)Nc1cccc(-c2nc(SC)nc(NCCN3CCOCC3)c2C#N)c1` reads 89.6% (inactive); that for `COc1cc2nc(N3CCCC3)nc(NCc3ccccc3)c2cc1OC`, 41.2% (inactive); that for `COc1cc(CNc2oc(-c3ccccc3)c(-c3ccccc3)c2C#N)cc(CN2CCN(C)CC2)c1O`, 20.6% (inactive). As to `O=C(/C=C/c1cc(CN2CCOCC2)c(O)c2ncccc12)c1cc(CN2CCOCC2)c(O)c2ncccc12`, the growth is 38.9% (inactive).

In the case of `CSc1nc(NCCO)c(C#N)c(-c2cccc([N+](=O)[O-])c2)n1`, the growth was 111% (inactive). On to `CCN(CC)c1ccc(-c2cc(-c3cc(OC)c(OC)c(OC)c3)nc(N3CCOCC3)c2C#N)cc1`, for which the growth was -12.6% (active).

Take `COc1ccc2[nH]cc(-c3noc(C(=O)c4cn(C)c5ccc(F)cc45)n3)c2c1`: the growth was 95.5% (inactive). With `CCCc1cc(=O)n2c(C(=O)Nc3cccc(C(=O)OCC)c3)c(C(=O)Nc3ccc(F)cc3)sc2n1`, the growth was 71.9% [30 µM] (inactive). With `O=S(=O)(Nc1ccc(I)cc1F)c1ccc(-c2cnc(C3CC3)o2)cc1` the figure was 50.9% (inactive); with `COC(=O)c1cccc(NC(=O)c2ccc(-c3cccc(N)c3)o2)c1`, 91.1% (inactive); with `O=C(/C=C/c1ccccc1)c1ccc(O)c(CN2CCN(c3cc4c(cc3F)c(=O)c(C(=O)O)cn4C3CC3)CC2)c1`, 18.9% (inactive). For `Cc1[nH]c(-c2cc(N)ccc2Cl)c2c1C(=O)CCCC2`, the growth is 32.4% (inactive).

Turning to `Nc1nc2ncc(CCNc3ccc(C(=O)O)cc3)nc2c(=O)[nH]1`, the growth is 137% (inactive). The result for `O=C1c2cc3c(cc2-c2c1c1ccc(F)cc1c(=O)n2CCCNCCO)OCO3` reads -72.2% (active). The result for `N#C/C(=C\c1ccc(-c2cc(C(F)(F)F)ccc2Cl)o1)c1nc(-c2ccco2)cs1` reads 106% (inactive). Regarding `O=c1cc(CSc2nnc(-c3ccc(F)cc3)o2)c2ccc3ccccc3c2o1`, the growth is 107% (inactive). Turning to `C=C(C)[C@@H]1CC[C@]2(C(=O)OC)CC[C@]3(C)[C@H](CC[C@@H]4[C@@]5(C)C/C(=C/c6cccc(I)c6)C(=O)C(C)(C)[C@@H]5CC[C@]43C)[C@@H]12`, the growth is 91.6% (inactive).

Turning to `O=C1OCC2=C1C(c1ccncc1)c1cc3c(cc1N2CCO)OCO3` (stereo not given), the growth was 89.9% (inactive). Consider `COC(=O)c1ccc(NC(=O)c2ccc(-c3cccc([N+](=O)[O-])c3)o2)cc1`, for which the growth is 90.3% (inactive). `O=c1cc(/C(=C2/C=CC=N2)c2ccc[nH]2)c2cc(Cl)ccc2o1`: the growth is 66.6% (inactive). `COc1ccc2nc(NC(=O)CSc3nnc4n3S(=O)(=O)c3ccccc3N4c3ccccc3)sc2c1`: the growth is 89.7% (inactive). The result for `Cc1cc(C)nc(SC2=C(Nc3ccc(C)c(Cl)c3)C(=O)N(Cc3ccccc3)C2=O)n1` reads 66.4% [30 µM] (inactive); that for `CC(C)C1=C[C@@]23CC[C@@H]4[C@](C)(CCC[C@@]4(C)C(=O)N4CCCNCC4)[C@H]2C[C@@H]1[C@H]1C(=O)CCC(=O)[C@H]13`, 99.9% (inactive); that for `O=C1C=C(OCC=C(Cl)Cl)C(=O)c2ccccc21`, 80.9% (inactive). With `COc1cccc(/C=C2\SC(=Nc3ccc(NC(C)=O)cc3)NC2=O)c1OC`, the growth is 107% (inactive).

As for `C=CCSSc1ncnc2c1ncn2C1OC(CO)C(O)C1O` (stereo not given), the growth was 48.3% (inactive). `Cc1ncc(C(=O)Nc2ccc(CN3CCN(C)CC3)c(C(F)(F)F)c2)cc1C#Cc1cnc2cccnn12`: the growth was -72% (active).

The values above are taken from PubChem BioAssay (NCI).
